Measured values as given in the supplement of paper PMC13380429.

Tested on: Vero E6 infected with SARS-CoV-2
Assay: inhibition of SARS-CoV-2 cytopathic effect; higher = more antiviral protection, active = above 15
Conditions: 48 h

Measured: inhibition of SARS-CoV-2 cytopathic effect

C/C(=C\c1ccc(C(=O)O)cc1)c1ccc2c(c1)C(C)(C)CCC2(C)C
inactive: 1 nM -0.5% | 8.33 nM -1.23% | 100 nM -2.43% | 833.33 nM 0.15% | 10000 nM 3.67%

CCOc1ccc(-n2c([C@@H](C)N(Cc3cccnc3)C(=O)Cc3ccc(OC(F)(F)F)cc3)nc3ncccc3c2=O)cc1 (racemic)
inactive: 1 nM 0.51% | 8.33 nM 2.23% | 100 nM 0.96% | 833.33 nM 1.88% | 10000 nM -1.62%

C[C@@]12CC[C@@H]3[C@@](CC[C@H]4[C@@]3(C)CCC[C@@]4(C)C(=O)O)(CC1=O)C2 [isosteviol]
inactive: 1 nM -1.01% | 8.33 nM 3.07% | 100 nM -0.69% | 833.33 nM 0.69% | 10000 nM 1.55%

O=C(NNc1ccccc1)c1ccncc1 [plurisin-1]
inactive: 1 nM 0.37% | 8.33 nM 1.32% | 100 nM 1.76% | 833.33 nM -2.79% | 10000 nM -6.02%

C[n+]1c2cc(N)ccc2cc2ccc(N)cc21.Nc1ccc2cc3ccc(N)cc3nc2c1 [acriflavine]
inactive: 1 nM 2.32% | 8.33 nM 1.62% | 100 nM 1.04% | 833.33 nM -1.18% | 10000 nM -12.9%

Cc1ccc(-c2ncn(-c3ccc(Nc4nccc(-c5cccc(N6CCOCC6)c5)n4)cc3)n2)cn1
inactive: 1 nM -4.9% | 8.33 nM -4.6% | 100 nM -3.08% | 833.33 nM -5.23% | 10000 nM -2.89%

N#Cc1c(N)nc(SCC(N)=O)c(C#N)c1-c1ccc(OCC2CC2)cc1
inactive: 1 nM 4.36% | 8.33 nM 2.85% | 100 nM 2.51% | 833.33 nM 10.1% | 10000 nM 12.1%

O=C(Nc1ccc(CN2CCOCC2)cc1)c1ccc(-c2cccc(Cl)c2)o1
inactive: 1 nM 0.42% | 8.33 nM -1.17% | 100 nM 0.17% | 833.33 nM 0.72% | 10000 nM -0.79%

C[C@@H](O[C@H]1OCCN(Cc2nn[nH]c2CN(C)C)[C@H]1c1ccc(F)cc1)c1cc(C(F)(F)F)cc(C(F)(F)F)c1
inactive: 1 nM -0.75% | 8.33 nM -1.76% | 100 nM -0.97% | 833.33 nM -4.49% | 10000 nM 7.29%

C[N+]1(C)[C@@H]2C[C@@H](OC(=O)C(O)(c3cccs3)c3cccs3)C[C@H]1[C@@H]1O[C@@H]12 [tiotropium]
inactive: 1 nM 0.89% | 8.33 nM -2.54% | 100 nM -2.45% | 833.33 nM -5.08% | 10000 nM -3.35%

O=C(O)CCC(=O)C(=O)O [2-oxoglutaric-acid]
inactive: 1 nM -3.15% | 8.33 nM -0.14% | 100 nM 1.87% | 833.33 nM 0.16% | 10000 nM -2.21%

CC(=O)Oc1c(C)cc(OCC(O)CNC(C)C)c(C)c1C (stereo not given) [metipranolol]
inactive: 1 nM -0.83% | 8.33 nM 0.56% | 100 nM 0.06% | 833.33 nM -1.66% | 10000 nM -3.06%

CC(C)c1ccc(C(=O)N=C(N)N)cc1S(C)(=O)=O [cariporide]
inactive: 1 nM 0.61% | 8.33 nM 4.56% | 100 nM 2.44% | 833.33 nM 1.5% | 10000 nM -0.17%

O=C(O)c1ccc(Nc2ncc3c(n2)-c2ccc(Cl)cc2C(c2c(F)cccc2F)=NC3)cc1
inactive: 1 nM -1.58% | 8.33 nM -1.02% | 100 nM 0.11% | 833.33 nM -1.57% | 10000 nM -1.05%

CCN(CC)CC(=O)Nc1c(C)cccc1C [lidocaine]
inactive: 1 nM 0.85% | 8.33 nM 1.24% | 100 nM 0.45% | 833.33 nM 1.31% | 10000 nM -0.93%

Nc1nonc1/C(=N/O)Nc1ccc(F)c(Cl)c1
inactive: 1 nM 5.29% | 8.33 nM 3.44% | 100 nM 2.09% | 833.33 nM 0.57% | 10000 nM -2.02%

O=C(O)/C=C\c1c[nH]cn1 [cis-Urocanic acid]
inactive: 1 nM 0.865% | 8.33 nM -1.24% | 100 nM -1.15% | 833.33 nM -0.955% | 10000 nM 1.12%

CN[C@@H](C)C(=O)N[C@H](C(=O)N1CCC[C@H]1C(=O)Nc1snnc1-c1ccccc1)C1CCCCC1
inactive: 1 nM 0.62% | 8.33 nM -0.64% | 100 nM -0.23% | 833.33 nM -0.79% | 10000 nM -5.99%

CC(C)Cn1cnc2c1c(=O)n(C)c(=O)n2C [isbufylline]
inactive: 1 nM -1.81% | 8.33 nM 0.75% | 100 nM 0.2% | 833.33 nM -0.05% | 10000 nM 1.65%

CN(C)CCCNC(=O)c1ccc(-c2cc(O)c3ncccc3c2)cc1
inactive: 1 nM -1.74% | 8.33 nM -0.41% | 100 nM 1.01% | 833.33 nM -0.72% | 10000 nM 6.05%

O=C1CN2Cc3c(ccc(Cl)c3Cl)N=C2N1 [anagrelide]
inactive: 1 nM 0.79% | 8.33 nM -0.94% | 100 nM -1.24% | 833.33 nM -0.35% | 10000 nM 0.92%

Cc1c(-c2ccccc2)oc2c(C(=O)OCCN3CCCCC3)cccc2c1=O [flavoxate]
inactive: 1 nM -1.05% | 8.33 nM 0.44% | 100 nM 0.93% | 833.33 nM -0.65% | 10000 nM 0.61%

CN[C@@H](C)C(=O)N[C@H](C(=O)N1CCC[C@H]1C(=O)Nc1sc(-c2ncco2)nc1-c1ccccc1)C1CCCCC1
inactive: 1 nM -0.55% | 8.33 nM -0.2% | 100 nM -0.7% | 833.33 nM 0.89% | 10000 nM 0.18%

Cn1cc(C2=C(c3ccc(Cl)cc3Cl)C(=O)NC2=O)c2ccccc21
active: 10000 nM 20.8%
inactive: 1 nM 2.26% | 8.33 nM 6.22% | 100 nM 4.19% | 833.33 nM 1.47%

COc1cc(NS(C)(=O)=O)ccc1Nc1c2ccccc2nc2ccccc12 [amsacrine]
inactive: 1 nM -2.31% | 8.33 nM 1.72% | 100 nM -0.21% | 833.33 nM -6.01% | 10000 nM -5.76%

O=C(Oc1ccccc1C(=O)O)c1ccccc1O [sasapyrine]
inactive: 1 nM -6.73% | 8.33 nM -8.94% | 100 nM -2.49% | 833.33 nM -6.28% | 10000 nM -11.8%

CC(C)c1noc(N2CCC(COc3ccc(-c4ccc(S(C)(=O)=O)cc4)nc3)CC2)n1
inactive: 1 nM -1.46% | 8.33 nM -1.84% | 100 nM -1.48% | 833.33 nM -0.49% | 10000 nM -0.23%

C[N+]1(C)[C@@H]2CC[C@H]1C[C@@H](OC(=O)C(CO)c1ccccc1)C2 (stereo not given in full) [methylatropine-nitrate]
inactive: 1 nM 1.74% | 8.33 nM 2.06% | 100 nM 2.14% | 833.33 nM 4.12% | 10000 nM 3.88%
